According to the supplement of paper PMC12297408:
Where a name gives a salt, the structure may show the parent alone. Out of some 1,300 compounds screened, about 40 (3%) showed activity. The entries come from a sample that favours actives as a whole. Values without a mark were called inactive.

Test system: Plasmodium falciparum NF54/iGP1_RE9H ulg8 stage V gametocytes
Experiment: gametocyte viability (luciferase signal relative to DMSO control) (% of DMSO control); higher = less gametocytocidal activity, active = 50 or less
Conditions: exposure time: 72 h
How it was run: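 Gametocyte viability is reported relative to the average of DMSO vehicle wells on the same plate. The assay used day-12 stage V NF54/iGP1_RE9Hulg8 gametocytes at ~2.5% gametocytemia and 3% hematocrit, in 0.5% Albumax II medium, added to 96-well plates of compounds spotted in nanolitre volumes for final 10 µM or 1 µM, one well each. After 72 h at 37 °C, 90 µl was mixed with 10 µl D-luciferin (30 mg/ml), and luminescence was recorded with an IVIS Lumina II.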

Row | Compound | gametocyte viability (concentration: 1 µM) | gametocyte viability (concentration: 10 µM)
1 | COc1cc2nc(N3CCN(C(=O)C4COc5ccccc5O4)CC3)nc(N)c2cc1OC (stereo not given) [Doxazosin mesylate] | 86.5 | 63.2
2 | CC(C)c1ccc2oc3nc(N)c(C(=O)O)cc3c(=O)c2c1 [Amlexanox] | 80 | 81.5
3 | CN1CCN(CCCN2c3ccccc3Sc3ccc(Cl)cc32)CC1 [Prochlorperazine dimaleate] | 81.3 | 78.9
4 | COC1=C(OC)C(=O)C(CCCCCCCCCCO)=C(C)C1=O [Idebenone] | 88 | 86.8
5 | OC(Cn1cncn1)(Cn1cncn1)c1ccc(F)cc1F [Fluconazole] | 83.4 | 86.9
6 | CN(C)c1ccc(O)c2c1C[C@H]1C[C@H]3[C@H](N(C)C)C(=O)C(C(N)=O)=C(O)[C@@]3(O)C(=O)C1=C2O [Minocycline hydrochloride] | 83.1 | 83.3
7 | O=C(O)c1ccccc1C(=O)Nc1ccc(S(=O)(=O)Nc2nccs2)cc1 [Phthalylsulfathiazole] | 82.3 | 85.4
8 | CN1CCCN=C1/C=C/c1cccc(O)c1 [Oxantel pamoate] | 80.4 | 87.7
9 | CCOC(=O)N1CCC(=C2c3ccc(Cl)cc3CCc3cccnc32)CC1 [Loratadine] | 86 | 87.7
10 | NC[C@@H]1O[C@H](O[C@H]2[C@@H](O)[C@H](O[C@@H]3[C@@H](O)[C@H](N)C[C@H](N)[C@H]3O[C@H]3O[C@H](CN)[C@@H](O)[C@H](O)[C@H]3N)O[C@@H]2CO)[C@H](N)[C@@H](O)[C@@H]1O [Neomycin sulfate] | 81.7 | 84.7
11 | COCCCOc1ccnc(C[S+]([O-])c2nc3ccccc3[nH]2)c1C (stereo not given) [Rabeprazole Sodium salt] | 83.8 | 80.3
12 | C[N+](C)(CCOc1ccccc1)Cc1ccccc1.O=C([O-])c1cc2ccccc2cc1O [Bephenium hydroxynaphthoate] | 87.3 | 89.9
13 | CSc1ccc2c(c1)N(CCC1CCCCN1C)c1ccccc1S2 (stereo not given) [Thioridazine hydrochloride] | 87.7 | 30.1 (active)
14 | Cc1cccc(Nc2ccccc2C(=O)O)c1C [Mefenamic acid] | 94 | 94.6
15 | Nc1nc(CC(=O)Nc2ccc(CCNC[C@H](O)c3ccccc3)cc2)cs1 [Mirabegron] | 91.9 | 90.8
16 | COc1cc2ncnc(Nc3ccc(F)c(Cl)c3)c2cc1OCCCN1CCOCC1 [Gefitinib] | 95.8 | 85.9
17 | Cc1cc(C(C)(C)C)c(O)c(C)c1CC1=NCCN1 [Oxymetazoline hydrochloride] | 89.6 | 90.7
18 | OCCN1CCN(CCCN2c3ccccc3Sc3ccc(C(F)(F)F)cc32)CC1 [Fluphenazine dihydrochloride] | 89.1 | 68.1
19 | CC(=O)Nc1c(I)c(C(=O)N[C@H]2C(O)O[C@H](CO)[C@@H](O)[C@@H]2O)c(I)c(N(C)C(C)=O)c1I (stereo not given in full) [Metrizamide] | 84.7 | 88.9
20 | N=c1nc(N2CCCCC2)cc(N)n1O [Minoxidil] | 102 | 96

Row | Compound | gametocyte viability (concentration: 1 µM) | gametocyte viability (concentration: 10 µM)
21 | CN(C)CCc1c[nH]c2ccc(C[C@H]3COC(=O)N3)cc12 [Zolmitriptan] | 83.8 | 81.7
22 | CN(C)CCN1C(=O)c2ccccc2N(C)c2ccccc21 [Dibenzepine hydrochloride] | 84.8 | 91.3
23 | Cc1cccc(C)c1NC(=O)C(C)N (stereo not given) [Tocainide hydrochloride] | 91.8 | 90.2
24 | C#C[C@]1(O)CC[C@H]2[C@@H]3CCC4=CCCC[C@@H]4[C@H]3CC[C@@]21C [Lynestrenol] | 86 | 89.2
25 | CC(=O)Oc1cc(C(F)(F)F)ccc1C(=O)O [Triflusal] | 82.3 | 87.1
26 | CC[N+](CC)(CC)CCC(O)(c1ccccc1)C1CCCCC1 (stereo not given) [Tridihexethyl chloride] | 95.7 | 100
27 | CC(=O)OCC(=O)[C@@]12N=C(C)O[C@@H]1C[C@H]1[C@@H]3CCC4=CC(=O)C=C[C@]4(C)[C@H]3[C@@H](O)C[C@@]12C [Deflazacort] | 95.7 | 104
28 | CN1CCN(C(c2ccccc2)c2ccc(Cl)cc2)CC1 (stereo not given) [Chlorcyclizine hydrochloride] | 96.9 | 91.7
29 | C[C@]12CC[C@@H]3c4ccc(O)cc4CC[C@H]3[C@@H]1CC[C@@H]2O [Estradiol-17 beta] | 69.7 | 41.9 (active)
30 | COc1ccccc1N1CCN(CC(O)COc2cccc3ccccc23)CC1 (stereo not given) [Naftopidil dihydrochloride] | 90.8 | 83.2
31 | CCCc1nn(C)c2c(=O)[nH]c(-c3cc(S(=O)(=O)N4CCN(C)CC4)ccc3OCC)nc12 [Sildenafil] | 90.3 | 70.6
32 | CCC(=O)[C@@]1(C)[C@H](C)C[C@H]2[C@@H]3CCC4=CC(=O)C=C[C@]4(C)[C@H]3[C@@H](O)C[C@@]21C [Rimexolone] | 89.4 | 85.3
33 | C=C(CC)C(=O)c1ccc(OCC(=O)O)c(Cl)c1Cl [Ethacrynic acid] | 90.4 | 92.5
34 | CC(C)(C#N)c1cc(Cn2cncn2)cc(C(C)(C)C#N)c1 [Anastrozole] | 77.6 | 45.8 (active)
35 | CN1CCc2c(c3ccccc3n2Cc2ccccc2)C1 [Mebhydroline 1,5-naphtalenedisulfonate] | 88.8 | 83.3
36 | O=C(O)CN(CCN(CC(=O)O)CC(=O)O)CCN(CC(=O)O)CC(=O)O [Pentetic acid] | 101 | 101
37 | C#Cc1cccc(Nc2ncnc3cc(OCCOC)c(OCCOC)cc23)c1 [Erlotinib] | 70.7 | 37.2 (active)
38 | COc1ccc(/C=C/C(=O)Nc2ccccc2C(=O)O)cc1OC [Tranilast] | 68.5 | 40.9 (active)
39 | Cc1cccn2c(=O)c(-c3nnn[nH]3)cnc12 [Pemirolast potassium] | 80.6 | 84.7
40 | COc1ccccc1N1CCN(CCCNc2cc(=O)n(C)c(=O)n2C)CC1 [Urapidil hydrochloride] | 75.6 | 48.5 (active)
